According to the supplement of paper PMC13380429:

System: Vero E6 infected with SARS-CoV-2
Assay: inhibition of SARS-CoV-2 cytopathic effect; higher = more antiviral protection, active = above 15
Details: 48 h

Measured: inhibition of SARS-CoV-2 cytopathic effect

CC(C)=CCC/C(C)=C/CC/C(C)=C/CSc1ccccc1C(=O)O [salirasib]
inactive: 1 nM 2.79% | 8.33 nM 2.19% | 100 nM 1.36% | 833.33 nM 6.06% | 10000 nM 0.01%

OC(c1ccc(-c2ccc(CN3CCN(Cc4ccncc4)CC3)cc2)c(F)c1)(C(F)(F)F)C(F)(F)F
inactive: 1 nM -1.89% | 8.33 nM 0.74% | 100 nM -2.07% | 833.33 nM -1.4% | 10000 nM -1.46%

Cc1cc(N2CCOCC2)ccc1Nc1nc(NC2CCCCC2)c2nc[nH]c2n1
inactive: 1 nM -1.92% | 8.33 nM 1.08% | 100 nM -7.66% | 833.33 nM 3.17% | 10000 nM 0.7%

CCC(C)SSc1ncc[nH]1 (stereo not given)
inactive: 1 nM -1.26% | 8.33 nM -14.1% | 100 nM 1.61% | 833.33 nM 2.44% | 10000 nM -1.36%

CN1C(=O)CC(c2ccccc2)C1=O (stereo not given) [phensuximide]
inactive: 1 nM 2.58% | 8.33 nM 3.13% | 100 nM 2.74% | 833.33 nM 2.55% | 10000 nM -1.46%

COc1cc2c(cc1-c1c(C)noc1C)ncc1[nH]c(=O)n([C@H](C)c3ccccn3)c12
inactive: 1 nM -7.87% | 8.33 nM -7.32% | 100 nM -3.13% | 833.33 nM 1.38% | 10000 nM -8.07%

COCCN1CCN(Cc2ccc(-c3n[nH]c4c3C(=O)c3c(NC(=O)NN5CCOCC5)cccc3-4)cc2)CC1
inactive: 1 nM 0.81% | 8.33 nM -16.4% | 100 nM 0.61% | 833.33 nM 2.47% | 10000 nM 9%

OC(CCN1CCCCC1)(c1ccccc1)c1ccccc1 [pridinol]
inactive: 1 nM 3.98% | 8.33 nM 4.59% | 100 nM -0.32% | 833.33 nM -9.56% | 10000 nM 0.53%

CC(=O)c1ccc2c(c1)N(CCCN(C)C)c1ccccc1S2 [acepromazine]
inactive: 1 nM -0.95% | 8.33 nM 1.58% | 100 nM -2.17% | 833.33 nM -3.24% | 10000 nM -1.2%

O=C(NC(=O)c1c(F)cccc1F)Nc1cc(Cl)c(OC(F)(F)C(F)C(F)(F)F)cc1Cl (stereo not given) [lufenuron]
inactive: 1 nM 1.67% | 8.33 nM 2.18% | 100 nM -1.16% | 833.33 nM 2.95% | 10000 nM 1.2%

c1cc(-c2cnn3cc(-c4ccc(N5CCNCC5)cc4)cnc23)c2cccnc2c1
inactive: 1 nM -0.58% | 8.33 nM -1.57% | 100 nM -4.29% | 833.33 nM -2.22% | 10000 nM 6.47%

C[C@@H]1NC(=O)[C@@H](N)CNC(=O)[C@H](C2CCNC(=N)N2)NC(=O)/C(=C/NC(N)=O)NC(=O)[C@H](CNC(=O)CC(N)CCCN)NC1=O.N=C1NCC[C@H]([C@@H]2NC(=O)/C(=C/NC(N)=O)NC(=O)[C@H](CNC(=O)C[C@@H](N)CCCN)NC(=O)[C@H](CO)NC(=O)[C@@H](N)CNC2=O)N1 [capreomycin]
inactive: 1 nM 0.56% | 8.33 nM -0.28% | 100 nM -1.08% | 833.33 nM 0.24% | 10000 nM 2.53%

Oc1cc2c(cc1O)CN(C(=S)NCCc1ccc(Cl)cc1)CCC2 [capsazepine]
inactive: 1 nM -5.03% | 8.33 nM -2.95% | 100 nM -0.11% | 833.33 nM -0.65% | 10000 nM 3.42%

CC(=O)O[C@]1(C(C)=O)CC[C@H]2[C@@H]3CCC4=CC(=O)CC[C@]4(C)[C@H]3CC[C@@]21C [hydroxyprogesterone-acetate]
inactive: 1 nM -3.23% | 8.33 nM 0.18% | 100 nM -2.75% | 833.33 nM 0.45% | 10000 nM 10.9%

C[C@H]1[C@H](OC(=O)CCC(=O)O)O[C@@H]2O[C@@]3(C)CC[C@H]4[C@H](C)CC[C@@H]1[C@@]24OO3 [artesunate]
inactive: 1 nM -1.31% | 8.33 nM -0.87% | 100 nM 1.57% | 833.33 nM -1.37% | 10000 nM -11.7%

COc1cccc(CCc2ccccc2OCC(CN(C)C)OC(=O)CCC(=O)O)c1 (stereo not given) [sarpogrelate]
inactive: 1 nM -0.45% | 8.33 nM -1.71% | 100 nM -2.81% | 833.33 nM -0.22% | 10000 nM -1.72%

CS(=O)(=O)N1CCc2c(-c3cnc(N)nc3)nc(N3CCOCC3)nc21
inactive: 1 nM -2.71% | 8.33 nM 1.07% | 100 nM 1.27% | 833.33 nM -3.9% | 10000 nM -8.89%
